Data from paper PMC5700166.
Residue numbers refer to the chain shown, from its start.

How the values were obtained:
Experiment in all cases: protein-binding microarray (PBM); PBM: ~300 nM protein, 6 mM HEPES pH 7.8, 80 mM KCl, 0.5 mM EDTA, 0.5 mM EGTA, 6% glycerol, 35 ng/ul poly-dIdC, 1% milk, 1 h, room temperature; Ap Aiptasia and Nv Nematostella (sea anemones) / Co Capsaspora / Aq Amphimedon (sponge) / Dm Drosophila / Hu human; RHD is the Rel homology domain; high values mean tight binding
Settings in all cases: dsDNA, one strand shown
GST-Ap-NF-kB RHD = biological target: T1, GST-Ap-NF-kB RHD (Exaiptasia pallida (Aiptasia), UniProt A0A913YAJ5 2-422)
T1 sequence: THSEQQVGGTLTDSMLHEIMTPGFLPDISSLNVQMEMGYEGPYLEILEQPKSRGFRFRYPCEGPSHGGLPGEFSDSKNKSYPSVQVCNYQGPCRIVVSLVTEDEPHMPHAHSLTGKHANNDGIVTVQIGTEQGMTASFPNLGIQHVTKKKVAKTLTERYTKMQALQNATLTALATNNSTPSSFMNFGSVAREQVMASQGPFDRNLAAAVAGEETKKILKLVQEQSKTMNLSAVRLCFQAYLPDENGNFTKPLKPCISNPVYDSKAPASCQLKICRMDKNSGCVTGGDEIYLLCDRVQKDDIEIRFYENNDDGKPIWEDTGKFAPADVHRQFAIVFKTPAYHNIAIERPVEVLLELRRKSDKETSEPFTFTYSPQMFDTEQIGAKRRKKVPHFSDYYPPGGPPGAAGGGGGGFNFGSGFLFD

[1] = biological target: T2, GST-Nv-NF-kB (Cys allele) (Nematostella vectensis, UniProt E5G601 2-411)
T2 sequence: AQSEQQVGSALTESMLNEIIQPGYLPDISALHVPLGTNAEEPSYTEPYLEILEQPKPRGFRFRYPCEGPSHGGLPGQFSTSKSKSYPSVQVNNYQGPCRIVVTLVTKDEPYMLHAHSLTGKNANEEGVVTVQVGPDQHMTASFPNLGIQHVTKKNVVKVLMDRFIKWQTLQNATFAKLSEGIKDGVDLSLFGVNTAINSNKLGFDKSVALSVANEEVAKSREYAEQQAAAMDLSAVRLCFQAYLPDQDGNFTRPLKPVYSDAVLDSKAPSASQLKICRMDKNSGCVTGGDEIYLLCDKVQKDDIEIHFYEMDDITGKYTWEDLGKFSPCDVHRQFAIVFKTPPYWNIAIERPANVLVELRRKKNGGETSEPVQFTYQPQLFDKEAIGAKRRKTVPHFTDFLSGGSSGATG

[2] = biological target: T3, GST-Nv-NF-kB (Ser allele) (Nematostella vectensis, UniProt A7UNT2 2-411)
T3 sequence: T2 sequence with Q21R, C66S, S207N, E215Q, V217A, E225K, A268E, D399E

GST-Co-NF-kB = biological target: T4, GST-Co-NF-kB (Capsaspora owczarzaki, UniProt F1ARL5 200-546)
T4 sequence: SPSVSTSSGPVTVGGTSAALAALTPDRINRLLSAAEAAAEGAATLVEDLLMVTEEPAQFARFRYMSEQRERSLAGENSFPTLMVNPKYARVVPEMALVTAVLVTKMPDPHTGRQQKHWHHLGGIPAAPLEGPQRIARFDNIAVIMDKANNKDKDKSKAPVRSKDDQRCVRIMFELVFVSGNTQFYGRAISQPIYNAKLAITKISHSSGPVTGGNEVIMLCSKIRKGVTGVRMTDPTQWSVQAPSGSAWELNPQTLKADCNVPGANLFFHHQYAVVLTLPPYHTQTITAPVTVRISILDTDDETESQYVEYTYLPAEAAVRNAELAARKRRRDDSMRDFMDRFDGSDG

GST-Dm-Relish = biological target: T5, GST-Dm-Relish (Drosophila melanogaster, UniProt Q94527 99-473)
T5 sequence: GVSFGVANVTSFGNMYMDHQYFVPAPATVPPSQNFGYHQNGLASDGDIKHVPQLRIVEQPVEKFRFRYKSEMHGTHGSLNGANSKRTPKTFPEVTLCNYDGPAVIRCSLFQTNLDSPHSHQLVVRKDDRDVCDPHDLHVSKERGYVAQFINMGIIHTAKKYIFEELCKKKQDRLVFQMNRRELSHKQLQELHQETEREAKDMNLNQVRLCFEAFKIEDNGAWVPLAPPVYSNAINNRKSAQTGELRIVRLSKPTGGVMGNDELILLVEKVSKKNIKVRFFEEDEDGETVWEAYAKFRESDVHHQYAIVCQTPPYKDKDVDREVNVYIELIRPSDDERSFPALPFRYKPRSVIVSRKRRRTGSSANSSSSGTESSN

GST-Aq-NF-kB = biological target: T6, GST-Aq-NF-kB (Amphimedon queenslandica, UniProt A9Y5G7 2-389)
T6 sequence: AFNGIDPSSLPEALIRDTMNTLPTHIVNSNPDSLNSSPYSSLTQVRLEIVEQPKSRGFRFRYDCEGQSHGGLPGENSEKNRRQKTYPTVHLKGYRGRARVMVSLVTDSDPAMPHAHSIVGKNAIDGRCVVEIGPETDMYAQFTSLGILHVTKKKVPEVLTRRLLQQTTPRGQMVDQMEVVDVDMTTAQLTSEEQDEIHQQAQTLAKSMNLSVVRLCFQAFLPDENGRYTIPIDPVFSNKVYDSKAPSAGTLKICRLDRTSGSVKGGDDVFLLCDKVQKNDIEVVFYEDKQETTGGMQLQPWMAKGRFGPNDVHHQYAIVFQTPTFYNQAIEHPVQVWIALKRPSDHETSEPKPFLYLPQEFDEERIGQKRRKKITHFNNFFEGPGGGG

GST-Hu-p50 = GST-Hu-p50 (Homo sapiens, UniProt P19838 7-356)
Sequence of GST-Hu-p50 (P19838 7-356): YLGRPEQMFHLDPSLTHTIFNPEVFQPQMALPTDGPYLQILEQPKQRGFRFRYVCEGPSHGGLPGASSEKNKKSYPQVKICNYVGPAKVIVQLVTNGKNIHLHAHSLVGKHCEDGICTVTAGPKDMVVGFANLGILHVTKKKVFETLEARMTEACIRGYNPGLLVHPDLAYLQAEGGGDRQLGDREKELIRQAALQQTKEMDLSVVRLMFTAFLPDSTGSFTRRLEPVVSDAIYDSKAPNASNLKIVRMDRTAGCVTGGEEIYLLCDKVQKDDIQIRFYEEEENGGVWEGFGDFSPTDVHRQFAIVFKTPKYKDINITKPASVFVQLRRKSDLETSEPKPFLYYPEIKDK

| Sequence | binding signal (GST-Ap-NF-kB RHD) [z-score] | binding signal [1] [z-score] | binding signal [2] [z-score] | binding signal (GST-Co-NF-kB) [z-score] | binding signal (GST-Dm-Relish) [z-score] | binding signal (GST-Aq-NF-kB) [z-score] | binding signal (GST-Hu-p50) [z-score] |
| --- | --- | --- | --- | --- | --- | --- | --- |
| CCGATTAACATCACGGGAAAATCTGATGTTAATCGGGTCTTGATTCGCTTGACGCTGCTG | 3.98 | 5.79 | 6.4 | 5.43 | 2.07 | 5.16 | 3.87 |
| CCGATTAACATCAAAATTCCCAGTGATGTTAATCGGGTCTTGATTCGCTTGACGCTGCTG | 3.76 | 5.07 | 4.98 | 4.87 | 5.12 | 4.23 | 4.24 |
| CCGATTAACATCAATAAAACCCCTGATGTTAATCGGGTCTTGATTCGCTTGACGCTGCTG | 5.73 | 5.27 | 5.34 | 2.26 | 7.35 | 5.25 | 6.19 |
| CCGATTAACATCAGGACATCCCCTGATGTTAATCGGGTCTTGATTCGCTTGACGCTGCTG | 6.25 | 7.54 | 5.99 | 1.88 | 8.74 | 7.75 | 5.89 |
| CCGATTAACATCAAAATTCCCTTTGATGTTAATCGGGTCTTGATTCGCTTGACGCTGCTG | 5.04 | 8.11 | 8.05 | 2.62 | 5.83 | 7.05 | 6.07 |
| CCGATTAACATCAGGGGAAGATATGATGTTAATCGGGTCTTGATTCGCTTGACGCTGCTG | 6.06 | 6.63 | 7.91 | 8.77 | 4.01 | 6.09 | 5.33 |
| CCGATTAACATCAGGGGGTTTGATGATGTTAATCGGGTCTTGATTCGCTTGACGCTGCTG | 6.11 | 4.29 | 6.14 | 1.61 | 5.81 | 4.09 | 6.03 |
| CCGATTAACATCACGGCATTCCCTGATGTTAATCGGGTCTTGATTCGCTTGACGCTGCTG | 2 | 2.64 | 2.35 | 1.73 | 2.31 | 3.81 | 1.4 |
| CCGATTAACATCAATTCCCCAGGTGATGTTAATCGGGTCTTGATTCGCTTGACGCTGCTG | 5.33 | 5.44 | 6.65 | 6.18 | 2.37 | 3.8 | 4.94 |
| CCGATTAACATCAGGGAATTTGATGATGTTAATCGGGTCTTGATTCGCTTGACGCTGCTG | 3.63 | 4.8 | 5.71 | 3.17 | 2.77 | 3.69 | 3.22 |
| CCGATTAACATCAGGGGAAGTACTGATGTTAATCGGGTCTTGATTCGCTTGACGCTGCTG | 7.14 | 8.22 | 9.13 | 5.32 | 10.7 | 7.89 | 6.9 |
| CCGATTAACATCAACATTCCCCCTGATGTTAATCGGGTCTTGATTCGCTTGACGCTGCTG | 7.55 | 8.25 | 8.8 | 9.34 | 4.3 | 6.29 | 6.48 |
| CCGATTAACATCAGAGATTTCCCTGATGTTAATCGGGTCTTGATTCGCTTGACGCTGCTG | 3.94 | 5.69 | 6.13 | 3.92 | 2.1 | 5.48 | 4.51 |
| CCGATTAACATCAGGGCCTCCCCTGATGTTAATCGGGTCTTGATTCGCTTGACGCTGCTG | 6.07 | 4.43 | 3.22 | 2.08 | 7.13 | 6.75 | 3.91 |
| CCGATTAACATCAGGGGATGCACTGATGTTAATCGGGTCTTGATTCGCTTGACGCTGCTG | 4.3 | 4.83 | 6.02 | 2.97 | 9.57 | 5.85 | 4.77 |
| CCGATTAACATCACATATTCCCCTGATGTTAATCGGGTCTTGATTCGCTTGACGCTGCTG | 7.49 | 8.81 | 9.04 | 7.39 | 4.55 | 6.7 | 5.69 |
| CCGATTAACATCAAAATTCCCCATGATGTTAATCGGGTCTTGATTCGCTTGACGCTGCTG | 8.8 | 9.9 | 10.5 | 7.72 | 7.31 | 7.95 | 6.99 |
| CCGATTAACATCAGATATCCCCCTGATGTTAATCGGGTCTTGATTCGCTTGACGCTGCTG | 7.25 | 6.62 | 7.52 | 6.39 | 5.78 | 5.89 | 5.59 |
| CCGATTAACATCACAACTTCCCCTGATGTTAATCGGGTCTTGATTCGCTTGACGCTGCTG | 6.77 | 8.34 | 9.8 | 5.34 | 6.89 | 6.51 | 6.13 |
| CCGATTAACATCACAATTTCCCCTGATGTTAATCGGGTCTTGATTCGCTTGACGCTGCTG | 8.29 | 9.4 | 12 | 8.61 | 5.96 | 6.69 | 6.74 |
| CCGATTAACATCAAAAATTACCCTGATGTTAATCGGGTCTTGATTCGCTTGACGCTGCTG | 4.2 | 7.43 | 7.03 | 4.09 | 6.42 | 6.93 | 5.22 |
| CCGATTAACATCAGGGGAGGGACTGATGTTAATCGGGTCTTGATTCGCTTGACGCTGCTG | 4.36 | 4.69 | 4.55 | 2.92 | 3.83 | 5.21 | 3.82 |
